Rows were chosen to be rich in hits. Some 7.6% of all compounds tested hit in one or more screens of this group.
p53 reactivator – re-activators of mutant p53; H1299 p53-A138V BP100-luciferase reporter, luminescence, 24 h; Potency, µM (top dose mostly 92.2 µM), for inactives: at the highest dose activity change, positive = activation, most hits filed as activators; 320,000 compounds, 0.063% hits; AID 504706; note: potency is the fitted concentration of half-maximal effect; % of control where 0% means no effect; nearly all actives have a fitted effect of over 45% in size
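p53-null H1299 cells stably carrying temperature-sensitive p53-A138V and a BP100-luciferase reporter were pinned with compounds (4-point, 1:5 series) and held 24 hrs at 37 deg C. Luminescence was read 10 min after detection reagent.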
BRCA1 expr up – increases BRCA1 expression. MCF7-BRCA1-FFLuc reporter, luminescence, 48 h; response scale: scaled: vehicle 0%, 10 µM genistein 100%. Potency, µM (top dose mostly 46.1 µM), for the others: at the highest dose activation, most hits filed as activators. 380,000 compounds, 1.1% hits; note: potency is the fitted concentration of half-maximal effect; nearly all actives have a fitted effect of over 80% in size
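48 h compound treatment of MCF7-BRCA1-FFLuc cells (phenol-red free MEM, 37 °C), then 15 min with luciferase substrate and luminescence imaging.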
Gal4-VP16 FLuc – counter-screen for ROR gamma inhibitors: Gal4-VP16 reporter; Drosophila S2 Gal4-VP16 UAS-luciferase, luminescence, 20 h; Potency, µM (highest dose often 53.6 µM), for inactives: top-dose activity, negative = inhibition, usual class: inhibitors; 310,000 compounds, 3.5% hits; AID 2546;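 note: Gal4-VP16 expression switched on by copper sulfate through the metallothionein promoter; potency is the fitted concentration of half-maximal effect; % is set by controls: 0 for no effect and ±100 for the full control effect; nearly all actives have a fitted effect of over 50% in size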
Giardia kill – kills Giardia lamblia; Giardia lamblia trophozoite viability; activity change, % at 7.66 µM, hits read low; 340,000 compounds, 0.15% hits; AID 540267; in the data active = activity change below about -80%; inconclusive = between about -30% and that limit;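 note: parasites exposed to compound for two days anaerobically before the ATP read; % is set by controls: 0 for no effect and ±100 for the full control effect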
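Compounds were tested on trophozoites seeded at 100 cells/well and held 48 hrs at 37 deg C anaerobically. An ATP-based luminescent kit measured the remaining live cells.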
ELG1 repair inh – inhibitors of ELG1-dependent DNA repair in HEK293T cells; HEK293T ELG1-luciferase reporter, luminescence, 16 h; DNA damage induced by 5-fluorouridine; Potency, µM (highest dose often 46.1 µM), for the others: at the top dose activity change, negative = inhibition, actives largely listed as inhibitors; 330,000 compounds, 2.3% hits; AID 504467; note: potency is the fitted concentration of half-maximal effect; % is set by controls: 0 for no effect and ±100 for the full control effect; nearly all actives have a fitted effect of over 55% in size
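DMSO vehicle served as the neutral condition. Each well held 2,000 cells given 5-fluorouridine plus compound; after 16 hr at 37 °C/5% CO2, ONE-Glo was added and luciferase measured 30 min later.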
RORg inh – blocks mouse ROR gamma transcriptional activity; Potency, µM (doses to about 53.6 µM), inactives show at the top dose activity change, negative = inhibition, hits mostly inhibitors; 310,000 compounds, 5.4% hits; Drosophila S2 Gal4-RORgamma UAS-luciferase reporter, 20 h; note: potency is the fitted concentration of half-maximal effect; % is set by controls: 0 for no effect and ±100 for the full control effect; nearly all actives have a fitted effect of over 60% in size
Target sequence (P51450 whole entry, looked up, the tested form may be a part): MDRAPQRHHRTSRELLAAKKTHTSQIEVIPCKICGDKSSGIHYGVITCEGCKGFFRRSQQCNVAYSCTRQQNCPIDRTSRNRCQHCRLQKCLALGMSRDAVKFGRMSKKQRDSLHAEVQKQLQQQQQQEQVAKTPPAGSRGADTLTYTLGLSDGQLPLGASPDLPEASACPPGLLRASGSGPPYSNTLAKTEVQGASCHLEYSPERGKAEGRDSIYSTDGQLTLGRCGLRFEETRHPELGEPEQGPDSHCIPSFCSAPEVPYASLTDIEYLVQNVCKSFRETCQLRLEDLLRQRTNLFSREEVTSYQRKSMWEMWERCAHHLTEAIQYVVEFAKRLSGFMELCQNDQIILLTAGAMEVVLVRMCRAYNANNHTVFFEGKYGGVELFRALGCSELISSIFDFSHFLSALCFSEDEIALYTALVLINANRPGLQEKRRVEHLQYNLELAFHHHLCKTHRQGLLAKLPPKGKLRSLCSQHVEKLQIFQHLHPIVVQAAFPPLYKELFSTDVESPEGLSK
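Stable Schneider cell line, Gal4 DNA-binding domain fused to ROR gamma, UAS-luciferase. Cmpd 1 hr RT → CuSO4 700 uM final → 20 hr RT → luciferase reagent 10 min → luminescence.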
* = called active by the depositor; ? = inconclusive; nt = no result given; [ ] = remark or other dose. Unless noted, calls come from the whole dose curve; as a rule, active = well fitted curve in the direction sought with a large enough effect; inconclusive = small, poorly fitted or top-dose-only effect, or another doubt; inactive = no such curve, though single readings can be large; an effect the other way counts as inactive or inconclusive.

SMILES	p53 reactivator	BRCA1 expr up	Gal4-VP16 FLuc	Giardia kill	ELG1 repair inh	RORg inh
CCN1CCN(Cc2ccc(NC(=O)c3ccc(C)c(NC(=O)c4cccc5[nH]ccc45)c3)cc2C(F)(F)F)CC1	6%	-51%	-13%	38	?	6.3µM*
COCC1OS(=O)(=O)NC(CC(=O)SC(C)(C)C)C1C (centres undefined)	nt	-10%	11%	-16	-6%	-10%
COCc1cc(=O)[nH]c(Nc2nc3ccc(C)cc3o2)n1	?	-22%	3.2µM*	-9	?	4.5µM*
O=C(c1cccs1)N1CCN(c2ccccc2)CC1	-1%	2%	?	-7	-4%	-27%
COc1ccc(-c2noc(CN(C)CCC3CCCCO3)n2)cc1 (centres undefined)	-5%	8%	-1%	9	8%	10%
CCCCC(=O)Nc1cccc(NC(=O)c2cccc([N+](=O)[O-])c2)c1	0%	-8%	3%	5	?	15%
COc1ccc(-c2ccc(-c3nc4c(c(=O)[nH]c(=O)n4Cc4ccccc4)n3C)o2)c([N+](=O)[O-])c1	-3%	-32%	-37%	-15	5.8µM*	-4%[10 µM]
CC(C)Cc1c2c([nH]c(=S)c1C#N)CCCC2	-4%	7%	?	-12	-18%	6.3µM*
CCCCC/C=N\NC(=O)Cc1ccc([N+](=O)[O-])cc1	-18%	1%	?	-4	17%	?
CC(=O)Cc1nsc(Nc2ccc(Cl)cc2)n1	0%	10µM*	?	-11	?	23%
Cc1cc(C)c(S(=O)(=O)Nc2cccc3nsnc23)c(C)c1	-7%	-37%	-5%	12	-3%	5%
COC(=O)C1C(c2ccc(OC)cc2)Nc2nnc(C(F)(F)F)n2C1(C)O (centres undefined)	2%	-6%	-16%	0	6%	0%
O=C1/C(=C/c2ccc(F)c(F)c2)CSc2sccc21	2%	-27%	12%	-13	?	?
COc1cc2c(cc1OC)CN(c1nc(-c3cccnc3)nc3ccccc13)CC2	-3%	-45%	-5%	-1	9.2µM*	20%
O=S(=O)(Nc1cccc2cccnc12)c1cccc2ccccc12	nt	-68%	nt	0	nt	nt
Cc1ccc(/C=N/Nc2ccc3ccccc3n2)o1	10%	-44%	18µM*	-6	?	13µM*
Cn1c2ccccc2c(=O)c2cc(C#CC3(O)CCCCC3)ccc21	3%	0%	16µM*	?	?	11µM*
COc1ccc2c(c1)CCc1cc(C(=O)N3CCN(c4ccc(N5CCOCC5)nn4)CC3)sc1-2	-8%	-37%	1%	-5	21µM*	10%
COc1ccc(-c2noc(CCCC(=O)Nc3ccc(C(N)=O)cc3)n2)cc1	11%	-54%	2.5µM*	-4	?	1.6µM*
O=C(NCc1nnc(SCc2ccc(C(F)(F)F)cc2)n1-c1ccccc1)C12CC3CC(CC(C3)C1)C2	-21%	-52%	?	-3	?	14µM*
CN1c2ccccc2C(C)(C)C12C=Nc1c(ccc3ccccc13)O2 (centres undefined)	-30%	-26%	20µM*	11	?	?
CC(C)(C)OC(=O)NCc1ccc(NC(=O)c2nc[nH]c2C(=O)N[C@@H](Cc2ccccc2)C(=O)OC(C)(C)C)cc1	4%	-66%	11µM*	13	?	7.1µM*
CC(C)Oc1ccc(C(=O)NC(=S)Nc2ccc(CN3CCOCC3)cc2)cc1	-4%	-11%	13µM*	-1	?	7.1µM*
C[C@H](CO)N1C[C@H](C)[C@@H](CN(C)C(=O)Nc2ccc3c(c2)OCO3)Oc2c(NC(=O)Nc3ccccc3)cccc2C1=O	5%	0%	nt	-13	6.5µM*	nt
Cc1cc(C(O)c2ncc(-c3ccccc3Cl)[nH]2)ccc1F (centres undefined)	nt	17%	nt	nt	nt	nt
SMILES	p53 reactivator	BRCA1 expr up	Gal4-VP16 FLuc	Giardia kill	ELG1 repair inh	RORg inh
Cc1nc2cc(C(=O)NCc3cccnc3)ccc2n1-c1ccc(F)cc1F	-5%	-19%	-6%	11	?	-3%
O=C(Nc1ccc2oc(-c3ccccc3F)nc2c1)c1ccccc1F	nt	?	-13%	?	?	27%
Oc1ccc(N=Nc2ccc3c(c2)OCCO3)c2cccnc12	?	-77%	-22%	-16	?	0%
O=C(NCc1cn(-c2ccccc2)nc1-c1ccccc1)c1cccc([N+](=O)[O-])c1	1%	-8%	?	0	21µM*	-81%
CCCn1c(NC(=O)c2ccc(C)cc2)nc2ccccc21	10%	-10%	0.63µM*	16	?	2.2µM*
CCCC[C@@H]1CNC(=O)C(=O)N1CCc1cc(C(F)(F)F)cc(C(F)(F)F)c1	-3%	0%	-4%	-10	0%	1%
O=C(CNCc1ccccc1)Nc1ccc(Oc2ccccc2)cc1	1%	-22%	-8%	-3	4%	33%
COc1ccc(C2=NS(=O)(=O)N(C)C(C(=O)Nc3ccc4c(c3)OCO4)=C2)cc1OC	nt	-30%	-14%	9	-20%	-4%
CC1=C[C@H]2OC(=O)[C@@H](C)[C@H]2C[C@@H]2[C@H]1C[C@@H](O)[C@@]2(C)O	2%	-15%	25%	9	4%	2%
CCOC(=O)C1=C(C)N=C2SC(C(=O)OC)=CC(=O)N2C1c1ccc(OC)cc1 (centres undefined)	-3%	5%	?	1	?	1.8µM*
COc1ccc(/C=N/NC(=O)C(=O)Nc2ccccn2)cc1OC	24%	-11%	-2%	2	6%	-2%
CC(C)C(OC(=O)CN1C(=O)COc2ccccc21)C(=O)NC1CCCC1 (centres undefined)	-4%	1%	2%	-9	-22%	-1%
O=C(Nc1nc2ccccc2n1CCN1CCCCC1)c1ccc(Cl)cc1	7%	nt	?	nt	21%	-43%
CSc1nsc(NC(=O)OCc2ccc(Cl)cc2)n1	-14%	-2%	?	2	11%	?
COc1ccccc1/C=C1\SC(=S)N(CCC(=O)NCCCn2ccnc2)C1=O	5%	1%	-10%	-6	-4%	16µM*
COc1ccc(OC)c(C2c3c(-c4ccc(Br)cc4)n[nH]c3C(=O)N2c2ccc(Cl)cc2)c1 (centres undefined)	nt	-71%	nt	nt	nt	nt
Oc1ccc(CNc2ccccc2)c2cccnc12	3%	-90%	0.79µM*	-21	-3%	16µM*
O=C(NC(=S)Nc1ccccc1[N+](=O)[O-])c1ccco1	22%	45%	?	9	?	7.9µM*

Source: PubChem
